# Screens as filed in PubChem BioAssay.
# GDH-TPI counter: counter-screen for M. tuberculosis FBA inhibitors: GDH-TPI coupled enzymes; AID 588335; inhibition, % at 4.8 µM; 360,000 compounds, 1.2% hits; GDH-TPI coupled enzyme counterscreen, NADH absorbance; in the data active means inhibition above about 30%;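 further: 0% = DMSO wells and 100% = wells lacking the enzyme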
# PrPC surface inh: cell surface PrPC inhibition, primary TR-FRET screen; AID 720596; inhibition, % at 13.8 µM; 370,000 compounds, 0.43% hits; TR-FRET read-out; in the data active means inhibition above about 24%; further: 0% = median of the test wells and 100% = reference compound wells
# Vc quorum ag: induces V. cholerae light production without autoinducers; activation, % at 18.7 µM; V. cholerae BH1578 lux reporter, luminescence, 6 h; 350,000 compounds, 0.16% hits; AID 588436; in the data active means activation mostly above about 9.7%, no sharp cut-off
# SARS 3CLpro inh: SARS-CoV 3CLpro protease inhibition. 290,000 compounds, 0.14% hits. recombinant SARS-CoV 3CLpro, quenched FRET peptide cleavage. inhibition, % at 6 µM. AID 1706. P0C6X7; in the data active means inhibition above about 12%
# FBA Mtb inh: inhibits M. tuberculosis FBA enzyme; 360,000 compounds, 2.3% hits; purified M. tuberculosis FBA, fluorescence read-out; P9WQA3; inhibition, % at 1 µM; AID 588726; in the data active means inhibition above about 27%;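 further: 0% = vehicle and 100% = reference inhibitor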
# Target sequence (P9WQA3 whole entry, looked up): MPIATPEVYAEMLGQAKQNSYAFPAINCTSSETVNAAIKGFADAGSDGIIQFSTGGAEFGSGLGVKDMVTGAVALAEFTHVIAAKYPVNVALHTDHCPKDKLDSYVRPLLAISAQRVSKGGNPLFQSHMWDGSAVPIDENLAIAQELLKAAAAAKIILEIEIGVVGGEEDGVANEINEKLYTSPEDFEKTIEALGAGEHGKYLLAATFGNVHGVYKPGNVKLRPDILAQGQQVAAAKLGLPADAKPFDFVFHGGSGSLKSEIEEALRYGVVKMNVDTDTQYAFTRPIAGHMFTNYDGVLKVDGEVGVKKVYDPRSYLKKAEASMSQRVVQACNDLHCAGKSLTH
# The depositor's hits bear a star; i = inactive; . = not tested or not shown; + = active, no number. In the library only some 3.9% were active in any assay of this set; here they are far more common.
SMILES,GDH-TPI counter,PrPC surface inh,Vc quorum ag,SARS 3CLpro inh,FBA Mtb inh
CCOC(=O)C1=CCN(S(=O)(=O)c2ccccc2F)C1c1ccc(Cl)c(Cl)c1 (stereo unspecified),.,5.5,.,.,-1.5
CC1CCCN(CCCNC(=O)c2coc3nc4ccccc4nc23)C1 (stereo unspecified),1.2,-5.3,.,-6.6,155.3*
CCCCNC(=O)C1(C)CCN1C(=O)c1cccnc1Oc1ccccc1 (stereo unspecified),-1.8,-3.6,i,.,-3.3
O=C1C(Cl)=C(N2CCOCC2)C(=O)N1c1cccc(Cl)c1,17.1,4.4,1.0,1.8,-0.7
O=C1NC(=Nc2cccc(O)c2)S/C1=C\c1cccc([N+](=O)[O-])c1,32.4*,-1.1,i,6.9,-3.4
COc1ccc(COC(=O)C2=C(C)NC(=O)NC2c2ccc(O)c(OC)c2)cc1 (stereo unspecified),-6.1,8.5,-1.5,-6.5,-1.0
COc1ccc(-c2nn(-c3ccccc3)cc2/C=N/NC(=O)c2cccc(S(=O)(=O)Nc3ccccc3Cl)c2)cc1,31.8*,5.5,-0.3,3.8,0.8
COc1ccc(-c2cc(C(=O)OCC(=O)c3ccc(C)c([N+](=O)[O-])c3)c3ccccc3n2)cc1,8.2,-4.3,-0.7,-2.8,5.8
Cc1ccc(-c2cc(C(=O)N3CCCC3)c3ccccc3n2)s1,17.8,4.0,i,1.0,+
Cc1c(NC(=O)c2ccc(C(=O)Nc3c(C)n(C)n(-c4ccccc4)c3=O)cc2)c(=O)n(-c2ccccc2)n1C,15.7,6.8,-0.2,-0.2,3.2
COc1ccc(C2CC(C(F)(F)F)n3nc(C(=O)N(C)Cc4cn(C)nc4C)c(Cl)c3N2)cc1 (stereo unspecified),-5.4,0.6,+,-1.2,2.8
COc1ccc(OC)c(C(=O)CSc2nnc(SCc3cccc4ccccc34)s2)c1,.,-4.9,.,.,.
COc1cc(/C=C2\SC(N3CCCCC3)=NC2=O)cc(OC)c1OC,32.6*,-12.6,i,4.4,0.4
C=CCNC(=O)c1c2c(nc3ccccc13)-c1ccccc1CC2,2.2,-1.5,-0.3,-10.1,17.3
CC(=O)NNC(=O)c1cc2c3ccccc3n(C)c2s1,20.2,5.9,-0.2,1.4,8.4
CC(C)OC(=O)c1c(N)n(CCCN2CCOCC2)c2nc3ccccc3nc12,12.1,-10.1,-0.3,-8.3,146.6*
Cc1c(C)c2cc(Cl)c(OCC(=O)NC3CC(C)(C)NC(C)(C)C3)cc2oc1=O,14.8,-10.3,-0.2,-1.8,18.8
COc1ccccc1N1CCN(C(=O)/C=C/c2c(Cl)nc3ccccn23)CC1,47.4*,0.4,0.3,-0.4,0.3
Cc1ccc[n+](-c2[nH]c(=O)sc2/C=N/N=C(\[O-])CCn2c3ccccc3c3ccccc32)c1,21.5,-20.6,-0.3,-0.8,-4.1
COc1ccc(C2CC(=O)C3=C(C2)Nc2ccccc2N(C(=O)CCC(=O)O)C3c2ccc(F)cc2)cc1 (stereo unspecified),50.0*,-3.9,-0.7,4.4,18.7
Nc1ncc(-c2ccc([N+](=O)[O-])cc2)cn1,54.3*,-52.9,-0.2,0.5,-0.6
O=C(N/N=C/c1cc2cc3c(cc2nc1Cl)OCO3)c1ccncc1,68.7*,3.3,-0.4,-5.5,-1.1
COC(=O)c1sc(=S)n(-c2ccccc2OC)c1N,22.5,-1.0,-0.4,6.4,-0.9
COc1ccc(/C=N/N=C2/NC(=O)C(CC(=O)O)S2)cc1OCc1ccc(Cl)cc1 (stereo unspecified),56.8*,-3.5,0.6,2.9,-4.2
COc1ccc(C=NNC(=O)c2cc(C)oc2C)cc1O,30.7*,-3.3,-8.3,.,0.8
SMILES,GDH-TPI counter,PrPC surface inh,Vc quorum ag,SARS 3CLpro inh,FBA Mtb inh
COC(=O)C1CN(C2CC2)CCS(=O)(=O)N1Cc1cn(Cc2ccccc2)nn1 (stereo unspecified),.,-3.5,.,.,.
COc1ccccc1CNC(=O)c1n[nH]c2ccccc12,-2.5,5.4,i,-0.2,1.1
O=c1c2ccccc2n(CC(O)CN2CCCCC2)c2ccccc12 (stereo unspecified),3.9,-4.4,0.3,0.8,108.5*
CC(=O)c1ccc2c(c1)N(Cc1ccccc1Cl)C(=O)C(C)S2 (stereo unspecified),15.9,0.2,-0.4,.,2.3
COc1cc(OC)cc(-c2noc(-c3csc([C@@H]4O[C@H](CO)[C@H](O)[C@H](O)[C@H]4O)n3)n2)c1,-4.4,7.2,0.5,.,4.0
CC1CCN(C(=O)COC(=O)c2ccccc2NC(=O)c2ccco2)CC1,6.1,-2.6,-0.2,-2.8,1.5
Cn1c(N)c(NC(=S)NC2CCCCC2)c(=O)n(C)c1=O,7.0,-3.3,i,.,-0.7
CC(=O)Nc1nnc(/C=C/c2cccc([N+](=O)[O-])c2)s1,-4.3,-5.3,-0.3,-1.8,1.1
COc1ccccc1NC(=O)CN(c1ccccc1)S(=O)(=O)c1ccccc1,14.6,4.1,-0.2,-1.0,8.3
COc1ccc(-c2nnc(-c3cc4c(ccc5ccccc54)oc3=O)o2)cc1,-7.1,-5.0,2.2,2.6,1.5
CC(C)c1cc(NCC2CCCO2)n2c(nc3ccccc32)c1C#N (stereo unspecified),8.0,0.6,i,5.6,+
